Assay [1] in a line: inhibitors of TNFa-induced NFkB p65 translocation, primary screen, imaging, HUVEC, MLSMR starter and 10KST1 sets (AID 438;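 active = inhibition above 20% together with a positive visual image hit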;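 also: compound added about 3h40 before a 20 min TNFalpha stimulation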;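 as to inhibition: signal is the nuclear over cytoplasmic p65 intensity ratio per well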). To be noted: HUVEC TNFa-induced p65 nuclear translocation; cell count: measured here: nuclei count (cytotoxicity indicator), at 2.08 µM; inhibition: at 2 µM, stronger effect = higher value, 0% TNFa-plus-vehicle, 100% no-TNFa wells.
A short description of assay [2]: inhibitors of mutant huntingtin aggregation, primary screen, imaging, exon1htt(103Q)mCFP cells, high-content imaging (AID 483;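 active = visual image review flags a hit and inhibition of aggregation exceeds 20%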;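 also: compound exposure lasted 3 days before fixation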;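 as to nuclei count: percent of the per-plate median nuclei count of sample wells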). The following applies: exon1htt(103Q)mCFP cell line, aggregate imaging, at 2 µM; inhibition of aggregation: stronger effect = higher value; nuclei count: measured here: cell count, toxicity.
A short description of assay [3]: inhibitors of E-selectin induction by TNFa, primary screen, imaging, HUVEC, immunofluorescence, MLSMR starter and 10KST1 sets (AID 487;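 active = visually confirmed hit in the image check and inhibition above 20%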;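 as to inhibition: signal is fraction of cell area covered by stained E-selectin grains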;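 as to nuclei count: 100% = median nuclei count of all wells on the same plate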). To be noted: HUVEC TNFalpha-induced E-selectin immunofluorescence imaging, at 2 µM; inhibition: stronger effect = higher value; nuclei count: measured here: cell number, toxicity.
The target of assay [4] is Voltage-gated potassium channel subunit beta-2 (Rattus norvegicus) (UniProt P62483). Briefly: KvBeta enzyme negative modulators, primary screen, biochemical, NADPH fluorescence (AID 622;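 active = fluorescence slope higher than the sample average by over 3 SD, cut at about -0.22 in these data, passing the limit was not always enough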;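 also: slope of raw intensity against log time taken from 70 to 1610 s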). The following applies: recombinant KvBeta, 4-cyanobenzaldehyde reduction, at 10 µM, stronger effect = higher value.
Voltage-gated potassium channel subunit beta-2 (Rattus norvegicus), sequence (P62483 whole entry, looked up): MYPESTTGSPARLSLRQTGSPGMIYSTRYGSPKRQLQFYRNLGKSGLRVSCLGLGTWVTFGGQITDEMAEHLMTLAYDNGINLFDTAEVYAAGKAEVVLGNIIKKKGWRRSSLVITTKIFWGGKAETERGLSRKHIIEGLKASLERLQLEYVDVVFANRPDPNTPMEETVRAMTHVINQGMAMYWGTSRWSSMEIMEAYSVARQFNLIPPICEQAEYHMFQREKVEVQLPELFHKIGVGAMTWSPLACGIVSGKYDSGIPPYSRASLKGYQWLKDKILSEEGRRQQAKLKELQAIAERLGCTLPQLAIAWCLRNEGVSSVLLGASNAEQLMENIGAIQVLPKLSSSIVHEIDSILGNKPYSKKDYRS
For assay [5] the target is unchanged. Briefly: KvBeta positive modulators, primary screen, biochemical, NADPH fluorescence (AID 623;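 active = NADPH fluorescence slope more negative than the mean of all samples by about 3 SD, 99.7% confidence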;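 also: fluorescence intensity change per second fitted from 20 to 320 s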). The following applies: Recombinant KvBeta, NADPH fluorescence decrease slope, 10 min; at 10 µM; stronger effect = lower value.
The target of assay [6] is Alpha-2C adrenergic receptor (Homo sapiens) (UniProt P18825). Briefly: modulators of alpha2C/GIRK thallium flux, primary screen, cell-based, HEK293 alpha2C/GIRK1/2 (AID 624;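 active = fluorescence slope after compound addition differing from the mean of all screened samples at 99.7% confidence, in either direction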;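 also: slope of fluorescence ratio to pre-addition baseline per second over 15 to 24 s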). The following applies: thallium flux BTC fluorescence, at 10 µM, actives lie on both sides.
Alpha-2C adrenergic receptor (Homo sapiens), sequence (P18825 whole entry, looked up): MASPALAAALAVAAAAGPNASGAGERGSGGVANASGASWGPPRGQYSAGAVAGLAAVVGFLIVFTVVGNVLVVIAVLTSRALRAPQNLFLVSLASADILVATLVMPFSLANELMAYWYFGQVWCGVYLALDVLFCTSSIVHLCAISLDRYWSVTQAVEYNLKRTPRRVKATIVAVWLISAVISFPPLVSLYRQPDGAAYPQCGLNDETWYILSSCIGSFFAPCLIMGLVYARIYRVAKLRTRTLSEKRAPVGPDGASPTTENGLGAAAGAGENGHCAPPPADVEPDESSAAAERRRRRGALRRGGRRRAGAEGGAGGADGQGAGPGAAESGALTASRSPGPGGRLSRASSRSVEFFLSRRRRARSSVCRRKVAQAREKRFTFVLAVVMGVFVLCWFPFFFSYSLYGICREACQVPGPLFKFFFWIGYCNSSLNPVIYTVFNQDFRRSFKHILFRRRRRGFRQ
Assay [7] in a line: inhibitors of Sendai virus-induced IRF3 signaling, primary screen, TLR/RLR signaling modifier project, cell-based, Sendai virus stimulus, luciferase, 10K MLSCN set (AID 602276).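 Also: firefly luciferase from ISG56 promoter only with Renilla not read in this screen; 0% = Sendai virus plus DMSO and 100% = medium plus DMSO without virus.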 The following applies: HEK293 RL24 IRF3 luciferase reporter, at 10 µM, stronger effect = higher value. A general note: Reporter assays use an easily measured gene product as a stand-in for the process of interest.

Assay [8] in a line: inhibitors of poly I:C-induced TLR3 signaling, primary screen, cell-based, poly I:C stimulus, luciferase, 10K MLSCN set (AID 602277;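 active = inhibition of the reporter signal at or above 50%; inactive = inhibition below 50%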). The following applies: HEK293-TLR3 RL24 IRF3 luciferase reporter, at 10 µM, stronger effect = higher value.

Active and inactive are the calls of the source.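 The calls were made as follows, unless noted: active = inhibition at or above 50% at 10 µM; inactive = inhibition below 50%.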

`CCOc1ccc(OCC)c(NC(=O)CN2CCN(C(=O)c3ccco3)CC2)c1`: the cell count in assay [1] is 554. In addition, the inhibition is -19.4% (inactive) in assay [1], -77.5% (inactive) in assay [3], -15.6% (inactive) in assay [7] and -16.4% (inactive) in assay [8]. In addition, the inhibition of aggregation in assay [2] is -12.3% (inactive). For the same molecule, the nuclei count in assay [2] was 122%; in assay [3] it was 102%. Further, the fluorescence slope in assay [4] is -0.546 (inactive). The NADPH fluorescence slope in assay [5] was 1.9e-05 (inactive). Besides, the slope in assay [6] is 0.00515 (inactive).

For `O=c1[nH]c2cc3c(cc2cc1C(c1nnnn1Cc1ccccc1)N1CCCc2ccccc21)OCO3` (centres undefined), the cell count in assay [1] turned out to be 552. The inhibition in assay [1] is -7.7% (inactive); in assay [3], 20.7% (inactive); in assay [7], 10.6% (inactive); in assay [8], 15.5% (inactive). Also, the inhibition of aggregation in assay [2] is 16.5% (inactive). The values for the nuclei count in assay [2] and in assay [3] were 100% and 108%, respectively. In addition, the fluorescence slope in assay [4] is -0.621 (inactive). In assay [5], the NADPH fluorescence slope was 1.7e-05 (inactive). The slope in assay [6] is 0.0031 (inactive).

`CCc1nn(CC(=O)NCCCN2CCc3ccccc3C2)c(=O)c2cc3sccc3n12`: the cell count in assay [1] was 811. The inhibition in assay [1] was -6.4% (inactive); in assay [3], -64% (inactive); in assay [7], 2.67% (inactive); in assay [8], 50.9% (active). The inhibition of aggregation in assay [2] is 5.9% (inactive). For the same molecule, the figures for the nuclei count in assay [2] and in assay [3] were 138% and 116%, respectively. In addition, in assay [4], the fluorescence slope is -0.602 (inactive). For the same molecule, the NADPH fluorescence slope in assay [5] is 9.3e-06 (inactive). Besides, in assay [6], the slope was 0.00659 (inactive).

Take `Cc1cc(NCCN2CCOCC2)n2nc(C)c(-c3ccccc3)c2n1`: the cell count in assay [1] worked out at 685. In addition, the inhibition was -8.9% (inactive) in assay [1], -43.4% (inactive) in assay [3], 4.53% (inactive) in assay [7] and 3.88% (inactive) in assay [8]. The inhibition of aggregation in assay [2] is -34.5% (inactive). Moreover, the nuclei count in assay [2] was 118%; in assay [3] it was 110%. Besides, the fluorescence slope in assay [4] was -0.573 (inactive). In addition, the NADPH fluorescence slope in assay [5] is -2.5e-05 (inactive). In addition, in assay [6], the slope is 0.00587 (inactive).

Regarding `COc1ccc(NS(=O)(=O)c2coc(C(N)=O)c2)cc1Cl`, the cell count in assay [1] came out at 734. The inhibition is -6.3% (inactive) in assay [1], -27.2% (inactive) in assay [3], 6.28% (inactive) in assay [7] and 29.4% (inactive) in assay [8]. In assay [2], the inhibition of aggregation was 24% (inactive). Also, the results for the nuclei count in assay [2] and in assay [3] were 86.4% and 116%, respectively. Besides, in assay [4], the fluorescence slope is -0.605 (inactive). Besides, the NADPH fluorescence slope in assay [5] was 1.2e-05 (inactive). Besides, the slope in assay [6] was 0.00632 (inactive).

Consider `CC1(C)Cc2c(sc3c2c(=N)n(Cc2ccco2)c(=O)n3Cc2ccccc2)CO1`, for which, in assay [1], the cell count stood at 790. Moreover, the inhibition in assay [1] was -10.7% (inactive); in assay [3] it was -27.8% (inactive); in assay [7], 13.1% (inactive); in assay [8], 23.7% (inactive). Further, the inhibition of aggregation in assay [2] was 12% (inactive). For the same molecule, the nuclei count came out at 101% in assay [2] and 112% in assay [3]. Besides, in assay [4], the fluorescence slope is -0.587 (inactive). In assay [5], the NADPH fluorescence slope was 2.3e-06 (inactive). Moreover, the slope in assay [6] is 0.0065 (inactive).

Consider `COc1ccc(-c2cc(N3CCCC3)n3ncnc3n2)cc1`, for which the cell count in assay [1] worked out at 640. The inhibition in assay [1] was 11.9% (inactive); in assay [3], -3.2% (inactive); in assay [7], -11.3% (inactive); in assay [8], -11.7% (inactive). Also, in assay [2], the inhibition of aggregation is 7.3% (inactive). The nuclei count is 118% in assay [2] and 102% in assay [3]. Moreover, the fluorescence slope in assay [4] was -0.473 (inactive). Further, in assay [5], the NADPH fluorescence slope was -2.2e-05 (inactive). Besides, the slope in assay [6] is 0.00575 (inactive).

`CCC(=O)N1CCN(CCN=CC2=C(O)CC(C)(C)CC2=O)CC1`: in assay [1], the cell count was 476. Further, the inhibition in assay [1] was 4% (inactive); in assay [3], 5.8% (inactive); in assay [7] it was 8.29% (inactive); in assay [8], 11.4% (inactive). Moreover, in assay [2], the inhibition of aggregation was 1.1% (inactive). The nuclei count is 105% in assay [2] and 111% in assay [3]. Further, the fluorescence slope in assay [4] is -0.518 (inactive). In addition, the NADPH fluorescence slope in assay [5] was -2.4e-05 (inactive). Also, the slope in assay [6] was 0.00473 (inactive).

As for `Cc1[nH]nc2c1C(C1CC=CCC1)C(C#N)=C(N)O2` (centres undefined), in assay [1], the cell count was 424. The inhibition in assay [1] is 6.7% (inactive); in assay [3], -127% (inactive); in assay [7], -0.754% (inactive); in assay [8] it was 40.2% (inactive). The inhibition of aggregation in assay [2] was -6.7% (inactive). Moreover, the nuclei count came out at 99.5% in assay [2] and 117% in assay [3]. Also, the fluorescence slope in assay [4] was -0.459 (inactive). Also, in assay [5], the NADPH fluorescence slope was 8.5e-06 (inactive). Moreover, the slope in assay [6] was 0.00356 (inactive).

On to `CC1=C(C(N)=O)C(c2ccccn2)n2nc(-c3ccccc3Cl)nc2N1` (centres undefined), for which the cell count in assay [1] is 588. For the same molecule, the inhibition in assay [1] was -5.4% (inactive); in assay [3] it was -11.6% (inactive); in assay [7], -2.04% (inactive); in assay [8], 17.2% (inactive). Also, the inhibition of aggregation in assay [2] is -14.7% (inactive). Further, the nuclei count is 104% in assay [2] and 111% in assay [3]. The fluorescence slope in assay [4] was -0.553 (inactive). Further, the NADPH fluorescence slope in assay [5] is -3.1e-05 (inactive). For the same molecule, the slope in assay [6] is 0.0061 (inactive).

For the molecule `COc1nc(Oc2ccc(=O)n(C)n2)nc(N(C)C)n1`, the cell count in assay [1] was 420. Besides, the inhibition in assay [1] is 1% (inactive); in assay [3], -52.1% (inactive); in assay [7], 6.15% (inactive); in assay [8] it was 12% (inactive). The inhibition of aggregation in assay [2] was -5.2% (inactive). For the same molecule, the nuclei count in assay [2] was found to be 116%; in assay [3], 110%. In addition, the fluorescence slope in assay [4] is -0.357 (inactive). In addition, the NADPH fluorescence slope in assay [5] is -1.9e-05 (inactive). Moreover, the slope in assay [6] was 0.00579 (inactive).

In the case of `CCOc1cc(C2/C(=C(/O)c3ccc(OC(C)C)cc3)C(=O)C(=O)N2CCCOC)ccc1O` (centres undefined), in assay [1], the cell count was found to be 714. Besides, the inhibition in assay [1] is -7.5% (inactive); in assay [3], -120% (inactive); in assay [7], 12.7% (inactive); in assay [8], 14.8% (inactive). Also, in assay [2], the inhibition of aggregation is -20.2% (inactive). Further, the nuclei count in assay [2] and in assay [3] was 111% each time. In assay [4], the fluorescence slope was -0.513 (inactive). Also, the NADPH fluorescence slope in assay [5] was 2e-05 (inactive). Besides, in assay [6], the slope was 0.00381 (inactive).

In the case of `COc1ccc(NC(=O)C2Cc3ccccc3C(=O)O2)cc1` (centres undefined), the cell count in assay [1] turned out to be 642. For the same molecule, the inhibition is 0.3% (inactive) in assay [1], -19.3% (inactive) in assay [3], -11.7% (inactive) in assay [7] and -23.5% (inactive) in assay [8]. In addition, in assay [2], the inhibition of aggregation was 15.6% (inactive). The nuclei count in assay [2] amounted to 105%; in assay [3], 120%. Also, the fluorescence slope in assay [4] is -0.427 (inactive). Moreover, the NADPH fluorescence slope in assay [5] is -6e-05 (inactive). Also, the slope in assay [6] was 0.00562 (inactive).

For the molecule `O=C(c1ccco1)N1CCN(c2nc(C(F)(F)F)nc3c2nnn3Cc2ccccc2)CC1`, the cell count in assay [1] is 534. Also, the inhibition in assay [1] is -2.5% (inactive); in assay [3] it was -10.1% (inactive); in assay [7], 3.06% (inactive); in assay [8], -42% (inactive). Moreover, the inhibition of aggregation in assay [2] is -6.6% (inactive). Also, the values for the nuclei count in assay [2] and in assay [3] were 87.1% and 103%, respectively. Moreover, the fluorescence slope in assay [4] was -0.484 (inactive). Further, in assay [5], the NADPH fluorescence slope is -5.9e-05 (inactive). For the same molecule, the slope in assay [6] was 0.00661 (inactive).

As a reminder, the inhibition is the relative decrease from the control value, in per cent.

These data come from PubChem BioAssay.
